# Assay results as given in PubChem BioAssay (NCI).
# The panel holds about 83,000 compounds, 20% with a hit somewhere; the sample as a whole holds those more often.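 Plates (96-well) were seeded with cells, treated with compound at one concentration, and incubated for 48 hours before percent growth was determined.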 Values without a mark were called inactive. Calls of active or inactive are those of the source. How the source made its calls: active means growth percent below 10; inactive means the rest.
# Columns and labels:
# Experiment in all cases: NCI-60 one-dose screen, 48 h (100 = growth as untreated, 0 = no growth, -100 = all killed)
# Settings in all cases: 10 µM unless noted
# NCI-H23 lung = system: NCI-H23 lung
# NCI-H226 lung = system: NCI-H226 lung
# HOP-62 NSCLC = system: HOP-62 NSCLC
# NCI-H460 lung = system: NCI-H460 lung
# HOP-92 NSCLC = system: HOP-92 NSCLC
# NCI-H522 lung = system: NCI-H522 lung
# A549/ATCC NSCLC = system: A549/ATCC NSCLC
# 786-0 renal = system: 786-0 renal
# COLO 205 colon = system: COLO 205 colon
# DU-145 prostate = system: DU-145 prostate
# K-562 leukemia = system: K-562 leukemia
# MALME-3M melanoma = system: MALME-3M melanoma
# MDA-MB-231 breast = system: MDA-MB-231 breast
# RXF 393 renal = system: RXF 393 renal
# SF-268 CNS = system: SF-268 CNS
# SF-295 CNS = system: SF-295 CNS
# SF-539 CNS = system: SF-539 CNS
# UACC-257 melanoma = system: UACC-257 melanoma
# M14 melanoma = system: M14 melanoma
SMILES,growth (NCI-H23 lung),growth (NCI-H226 lung),growth (HOP-62 NSCLC),growth (NCI-H460 lung),growth (HOP-92 NSCLC),growth (NCI-H522 lung),growth (A549/ATCC NSCLC),growth (786-0 renal),growth (COLO 205 colon),growth (DU-145 prostate),growth (K-562 leukemia),growth (MALME-3M melanoma),growth (MDA-MB-231 breast),growth (RXF 393 renal),growth (SF-268 CNS),growth (SF-295 CNS),growth (SF-539 CNS),growth (UACC-257 melanoma),growth (M14 melanoma)
CC1CN1CCCCN1CC1C (stereo not drawn),109%,106%,109%,104%,88.2%,66.4%,101%,103%,115%,105%,83.6%,103%,125%,115%,98.6%,101%,103%,83.9%,107%
O=C1C(Cl)=C(N2CCOCC2)C(=O)c2ccccc21,85.2%,104%,105%,101%,-75.2% (active),75.1%,101%,111%,106%,114%,-36.7% (active),48.2%,84.2%,129%,87.6%,92.9%,117%,54.4%,105%
COC(=O)[C@@H](C)C[C@H](Cc1ccccc1)NC(=O)c1csc([C@@H](C[C@H](C(C)C)N(C)C(=O)[C@@H](NC(=O)[C@H]2CCCCN2C)C(C(F)(F)F)C(F)(F)F)OC(C)=O)n1,44.8%,56.7%,15.1%,5.59% (active),12.4%,-8.2% (active),12.8%,-5.39% (active),-50.6% (active),11.4%,8.83% (active),65.8%,6.65% (active),46%,18.3%,9.85% (active),-11.1% (active),52.4%,-20.3% (active)
COC(=O)[C@@H](C)C[C@H](Cc1ccccc1)NC(=O)c1csc([C@@H](C[C@H](C(C)C)N(C)C(=O)[C@@H](NC(=O)[C@H]2CCCCN2C)C2CC2)OC(C)=O)n1,22%,20.5%,15.7%,14.1%,31.3%,-45.5% (active),13%,21.8%,-69.9% (active),2.33% (active),9.03% (active),63.6%,23%,46.9%,32.8%,9.01% (active),-0.629% (active),58.3%,10.8%
O=C1C(=Cc2cn(Cc3ccccc3)c3ccccc23)C(=O)N(Cc2ccccc2)C(=O)N1Cc1ccccc1,87.8%,-49.4% (active),85.5%,36%,90.9%,87.6%,80.1%,93.3%,26.4%,110%,81.5%,105%,89.3%,57.6%,87.5%,34.4%,83.5%,52.9%,104%
CN1CC(CNC(=O)OCc2ccccc2)CC2c3cccc4c3c(cn4C)CC21 (stereo not drawn),71.6%,78%,35.2%,40.4%,29.5%,60.5%,45.5%,42.8%,-72.5% (active),56.8%,3.66% (active),-16% (active),27.3%,8.6% (active),59%,25.8%,28.6%,-60.4% (active),-58% (active)
CC[C@H](C)[C@H](NC(=O)C12C3C4C1C1C2C3C41NC)C(=O)N(C)[C@H](C[C@@H](OC(C)=O)c1nc(C(=O)N[C@@H](Cc2ccccc2)C[C@H](C)C(=O)OC)cs1)C(C)C (stereo partly drawn),31.6%,41.4%,16.9%,6.43% (active),34.1%,-4.71% (active),31.4%,19.1%,-15.5% (active),7.38% (active),9.19% (active),50.1%,29.1%,39.4%,30%,19.4%,-5.82% (active),42.1%,-14.4% (active)
CC(C)COC(C[N+](=O)[O-])C(Cl)(Cl)Cl (stereo not drawn),105%,107%,111%,108%,102%,98.6%,98.1%,112%,102%,119%,99.9%,123%,111%,115%,105%,113%,106%,96.1%,105%
CCOc1ccccc1C(=O)OCC(Cl)(Cl)Cl,102%,101%,99.9%,107%,113%,105%,106%,99.6%,102%,99.8%,98.8%,109%,114%,109%,101%,105%,101%,112%,103%
O=[N+]([O-])c1ccc([Se]C2CCCCC2Cl)c([N+](=O)[O-])c1 (stereo not drawn),40.3%,73.5%,7.16% (active),57.7%,53.8%,63.3%,45.5%,128%,102%,82.1%,105%,69.8%,61.7%,67.7%,14.3%,-41.3% (active),-87.3% (active),59.2%,40.2%
COC(=O)[C@H](Cc1c[nH]c2ccccc12)NC(=O)[C@@H](OC)[C@@H]1Cc2cc3cc(OC4CC(OC5CC(O)C(O)C(C)O5)C(O)C(C)O4)c(C)c(O)c3c(O)c2C(=O)[C@H]1OC1CC(OC2CC(OC3CC(C)(O)C(O)C(C)O3)C(O)C(C)O2)C(O)C(C)O1 (stereo partly drawn),-20.3% (active),-38.6% (active),9.74% (active),6.58% (active),-13.9% (active),-28.2% (active),12.7%,1.54% (active),-39.5% (active),12.5%,4.37% (active),-47% (active),-14% (active),-85.9% (active),-10.1% (active),-6.35% (active),-35.3% (active),-5% (active),-60.2% (active)
CCCC(C)C1(CC)C(=O)NC(=O)N(C)C1=O (stereo not drawn),100%,85.5%,85.1%,106%,92%,80.7%,79.1%,94.3%,99.6%,107%,102%,90.1%,107%,119%,100%,102%,96.4%,83.6%,101%
